Assay outcomes: PubChem, National Center for Advancing Translational Sciences (NCATS)
PI5P4K alpha inh = PI5P4K alpha (human) kinase inhibition | P48426 | PI5P4Kalpha enzyme, ADP-Glo luminescence, 60 min; hits give low values | max response, % | actives 1.2% (n = 330,000) | AID 652105; active = max response of -50% or lower; inconclusive = between -30% and -50%; inactive = -30% or higher; note: value at the top dose of about 77 µM; % is set by controls: 0 for no effect and ±100 for the full control effect
Target sequence (P48426 whole entry, looked up): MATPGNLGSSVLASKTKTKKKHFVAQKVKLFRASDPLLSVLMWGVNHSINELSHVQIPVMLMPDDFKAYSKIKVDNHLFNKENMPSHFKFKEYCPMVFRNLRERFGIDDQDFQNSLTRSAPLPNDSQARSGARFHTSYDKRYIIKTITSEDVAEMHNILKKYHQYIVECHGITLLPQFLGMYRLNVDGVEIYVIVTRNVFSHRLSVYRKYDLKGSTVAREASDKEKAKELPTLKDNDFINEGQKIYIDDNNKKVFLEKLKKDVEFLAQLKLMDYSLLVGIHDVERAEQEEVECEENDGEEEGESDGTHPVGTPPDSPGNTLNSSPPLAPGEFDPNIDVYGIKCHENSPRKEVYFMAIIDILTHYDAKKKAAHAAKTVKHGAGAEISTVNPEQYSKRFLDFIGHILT
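Controls without substrate or without enzyme flank wells where PI5P4Kalpha converts substrate using 5 microM ATP (final). Incubation lasts 60 minutes at room temperature; ADP formed is read by ADP-Glo luminescence.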
HP1b binding inh = HP1-beta chromodomain-methylated histone interaction inhibition. actives 0.56% (n = 390,000). Potency, µM (highest dose often 114 µM), for the others: at the highest dose activity change, negative = inhibition, actives largely listed as inhibitors. AlphaScreen HP1-beta / biotin-H3K9me3 peptide binding. P83916; note: potency is the fitted concentration of half-maximal effect; nearly all actives have a fitted effect of over 70% in size
Target sequence (P83916 whole entry, looked up): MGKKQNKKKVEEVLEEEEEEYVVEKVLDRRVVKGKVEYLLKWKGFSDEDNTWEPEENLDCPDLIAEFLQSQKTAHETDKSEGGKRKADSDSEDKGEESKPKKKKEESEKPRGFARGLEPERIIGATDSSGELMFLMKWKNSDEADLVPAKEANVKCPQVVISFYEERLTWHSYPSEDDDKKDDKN
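HP1-beta protein (50 nM final) preincubated 30 min at room temperature with biotinylated H3(1-18)K9me3 peptide (50 nM) in PBS pH 7.4, 0.01% Tween-20, then compound added for 30 min. AlphaScreen streptavidin donor/nickel chelate acceptor beads (10 ug/mL final), 30 min dark, luminescence read.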
GCN5L2 inh = inhibitors of human GCN5L2 histone acetyltransferase | GCN5L2 HAT assay, ThioGlo1 CoA-SH fluorescence | Potency, µM (highest dose often 58.9 µM), inactives show at the highest dose activity change, negative = inhibition, hits mostly inhibitors | Q92830 | actives 0.21% (n = 390,000) | AID 504327; note: potency is the fitted concentration of half-maximal effect; % is set by controls: 0 for no effect and ±100 for the full control effect
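Enzyme at 20nM final was mixed with library compounds for 15 min at room temperature. Peptide H3(1-25) at 75uM, acetyl-CoA at 70uM and ThioGlo1 at 50uM were then added. Plates were read immediately and after 20 min (Ex340nm/Em540nm).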
PLK1 PBD block = inhibitors of human PLK1 polo-box domain binding. actives 2.8% (n = 360,000). P53350. Plk1 PBD binding of FITC phosphopeptide, fluorescence polarization. AID 720504. Potency, µM, without a hit: max response, negative = inhibition, actives largely listed as inhibitors; note: potency is the fitted concentration of half-maximal effect; series mostly up to about 57 µM; % is set by controls: 0 for no effect and ±100 for the full control effect; nearly all actives have a fitted effect of over 65% in size
JMJD2A Tudor inh = JMJD2A Tudor domain (human) inhibition. AlphaScreen JMJD2A-Tudor / H3K4me3 peptide binding. O75164. Potency, µM (highest dose often 114 µM), without a hit: at the highest dose activity change, negative = inhibition, actives largely listed as inhibitors. actives 4.4% (n = 390,000); note: potency is the fitted concentration of half-maximal effect; % is set by controls: 0 for no effect and ±100 for the full control effect; nearly all actives have a fitted effect of over 50% in size
BAZ2B block = BAZ2B (human) inhibition; actives 4.4% (n = 360,000); AID 504333; Potency, µM (series often up to 114 µM), inactives show at the top dose activity change, negative = inhibition, usual class: inhibitors; AlphaScreen BAZ2B-H3K14Ac peptide displacement; Q9UIF8; note: potency is the fitted concentration of half-maximal effect; % is set by controls: 0 for no effect and ±100 for the full control effect; nearly all actives have a fitted effect of over 60% in size
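Compounds, titrated to a top concentration of 110 uM, were incubated 30 min at room temperature with preformed BAZ2B/acetyl-K14 H3 peptide complex (50 nM each). Proximity signal was measured by AlphaScreen after 20 min with beads.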
Numbers without * were called inactive; u = inconclusive; x = no result shown; [ ] = another dose, or the depositor's remark. In the library only some 7% were active in any assay of this set; here they are far more common. Unless noted, calls come from the whole dose curve; as a rule, active = well fitted curve in the direction sought with a large enough effect; inconclusive = small, poorly fitted or top-dose-only effect, or another doubt; inactive = no such curve, though single readings can be large; an effect the other way counts as inactive or inconclusive.

SMILES	PI5P4K alpha inh	HP1b binding inh	GCN5L2 inh	PLK1 PBD block	JMJD2A Tudor inh	BAZ2B block
CC1CCN(CCOc2cccc(Br)c2)CC1	-2	u	-3%	-8%	7.9µM*	56µM*
Cc1ccccc1OCc1nnc(SC(C)C(=O)O)n1-c1ccccc1 (stereo unspecified)	-54*	x	x	-7%	x	x
CCOC(=O)C1C2C=CC3(CN(Cc4cccs4)C(=O)C13)O2 (stereo unspecified)	-27	-2%	-6%	17µM*	-20%[11.4 µM]	3%
Cc1c(C(=O)N(Cc2ccc(N(C)C)cc2)CC2CCCO2)oc2ccc(Br)cc12 (stereo unspecified)	x	u	-9%	x	13µM*	10µM*
CCCOc1ccc(C(=O)N(Cc2cccs2)C2CCS(=O)(=O)C2)cc1 (stereo unspecified)	1	14%	2%	-8%	2%	0%
O=S(=O)(NC(=NCc1ccccc1)c1ccccc1)c1ccc(Br)cc1	-4	10%	-1%	-5%	-15%	2%
CC(C)(C)c1ccc(C[C@H](C(=O)O)N2C(=O)c3ccc(C(=O)O)cc3C2=O)cc1	x	x	-5%	x	-23%	1%
O=C(COC(=O)c1ccccc1O)Nc1ncc(Cl)cc1Cl	u	-11%	-19%	u	u	50µM*
O=C(c1ccccc1)N1CCN(C2CCCCC2)CC1	-3	u	0%	0%	7.1µM*	u
O=C1c2ccccc2C(=O)N1c1cccc2ccncc12	x	x	x	x	-22%	x
Cc1ccc(NC(=O)CN(C)C2CCCCC2)cc1Cl	-3	u	-26%	-12%	10µM*	u
COc1ccc(C(=O)Nc2c(N)nc[nH]c2=O)cc1	3	30%	x	-4%	4%	x
CCOC(=O)c1c(C)[nH]c(N=Nc2ccccc2)c1C	-5	40µM*	-13%	-2%	56µM*	35µM*
COc1cc(/C=C2/C(=N)N3C(=NC2=O)SN=C3S(C)(=O)=O)ccc1OC(=O)c1ccco1	-66*	5%	-17%	u	u	u
CCc1ccccc1NC(=O)Cn1nnc(C(=O)Nc2ccc(C)c(F)c2)c1N	x	47%	-3%	x	-5%	7%[57.1 µM]
CCOC(=O)C1=C(Cc2ccc(OC)cc2)C(=O)c2ccccc2C1=O	x	18µM*	-7%	12µM*	40µM*	22µM*
CCN(C(=O)COC(=O)Cn1c(C)csc1=O)c1c(N)n(Cc2ccccc2)c(=O)[nH]c1=O	-1	25%	-3%	-5%	-17%	1%
COc1ccc(NC(=O)c2cc(=O)c3cc(C)cc(C)c3o2)cc1	x	19%	-2%	x	-11%	4%
Clc1ccc2nc(C3CCCCC3)c(Cc3ccsc3)n2c1	-7	x	x	-2%	x	x
Cc1ccc(/C=N/Nc2nnc(Cc3ccccc3)c(=O)[nH]2)o1	6	21%	1%	-3%	-7%	u
CN(C)c1ccc(/C=N/Nc2ccc(-n3ccnc3)nn2)cc1	-12	-1%	-5%	-14%	u	18µM*
COc1ccc(NC(=S)NCc2cccn2C)cc1	-4	-21%	1%	u	-31%	35µM*
O=C(O)c1ccccc1C(=O)c1ccc(Sc2ccc(Cl)cc2)c([N+](=O)[O-])c1	-12	-5%	-21%	u	-23%	u
CC1CC(C)(C)CC2(C1)NC(=O)N(CC(=O)NCc1ccccc1F)C2=O (stereo unspecified)	5	53%	-2%	-4%	-7%	-2%
CN(CCc1ccccn1)Cc1ccc(Cl)cc1Cl	x	u	-7%	2%	20µM*	50µM*
SMILES	PI5P4K alpha inh	HP1b binding inh	GCN5L2 inh	PLK1 PBD block	JMJD2A Tudor inh	BAZ2B block
O=S1(=O)C=C(Sc2nc3cc(Cl)ccc3o2)c2ccccc21	-17	-11%	-9%	6.7µM*	u	-24%
CCCC(=O)Nc1ccc(NC(=O)c2ccccn2)cn1	7	9%	-3%	-10%	3.2µM*	-24%
CCCCN(C(=O)CN1CC(C)OC(C)C1)c1c(N)n(CC(C)C)c(=O)[nH]c1=O (stereo unspecified)	10	31%	-2%	-8%	2%	-1%
COC(=O)Nc1ccc(S(=O)(=O)N2CCN(C)CC2)cc1	7	22%	-7%	-3%	79µM*	4%
CCC(=O)c1ccccc1OCCCN1CCC(Cc2ccccc2)CC1	-3	u	-20%	4%	35µM*	-34%
CC(O)CNc1ncnc2nc[nH]c12 (stereo unspecified)	1	41%	2%	-1%	-6%	5%
NCCN1CCN(S(=O)(=O)c2ccc([N+](=O)[O-])cc2)C=C1c1ccc(Cl)cc1	6	-12%	-1%	-8%	u	56µM*
CC1CCN(S(=O)(=O)c2ccc3c(ccc(=O)n3CC(=O)Nc3cccc(F)c3)c2)CC1	x	33%[57 µM]	-3%	x	-21%	-7%
O=C1c2[nH]nc(-c3ccccc3O)c2C(c2ccc(Cl)cc2)N1Cc1ccco1 (stereo unspecified)	x	-33%	-3%	x	u	u
COCCOC(=O)c1[nH]c2c(c1C)C(=O)CC(c1ccccc1)C2 (stereo unspecified)	-1	15%	-4%	-3%	-14%	3%
Cc1ccc(-n2c(=S)[nH]c3c(oc4ccccc43)c2=O)cc1	1	29%	-12%	-14%	-9%	-6%
C/C=C/c1ccc(OCCCCOc2ccccc2F)c(OC)c1	4	188%	-9%	2%	75%	186%
Oc1ccccc1CNCCCN1CCOCC1	6	6%	-7%	7%	4.5µM*	u
CCN1CCN(C(c2ccc(OC)cc2)c2c(O)cc(C)n(Cc3ccco3)c2=O)CC1 (stereo unspecified)	x	10%[57 µM]	-11%	x	79µM*	-17%
C[C@H]1CN([C@@H](C)CO)C(=O)CCCn2cc(nn2)CO[C@@H]1CN(C)S(=O)(=O)c1ccc(C#N)cc1	1	x	x	-23%	x	x
CC(=O)Nc1nonc1-c1nnc(SCc2ccc(Cl)cc2)n1C	x	21%	-4%	x	-12%	1%
N#CC1=C(SCC(=O)Nc2ccccc2)NC(=O)CC1c1ccco1 (stereo unspecified)	x	-13%	x	-13%	u	x
CCC(=O)Nc1cccc2c1C(=O)N(C)C2=O	1	58%	-9%	-11%	-7%	-8%
CS(=O)(=O)c1ccc2nc(NC(=O)c3ccc(N4C(=O)CCC4=O)cc3)sc2c1	2	43%	-7%	-10%	-19%	1%
